High-throughput results: PubChem BioAssay, National Center for Advancing Translational Sciences (NCATS)
Hits are enriched below; roughly 6% of the tested compounds scored in any of these assays.
D1 agonist = Allosteric Agonists of the Human D1 Dopamine Receptor: qHTS. HEK293 T-REx D1 cells, calcium flux, agonist mode. hit rate 1% among 360,000. D(1A) dopamine receptor (Homo sapiens), P21728. activation, % at 2 µM; in the data active = activation above about 30%
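Inducible HEK293 T-REx D1 cells, force-coupled to calcium signalling, were plated at 4000 cells/well with tetracycline and held overnight at 30 C. After no-wash calcium dye loading, compound-evoked calcium rise over 180 s flagged agonists.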
D1 antag = Antagonist of Human D 1 Dopamine Receptor: qHTS; D(1A) dopamine receptor (Homo sapiens), P21728; HEK293 TREx D1 cells, calcium flux, dopamine EC80; hits give low values; activity change, negative = inhibition, % at 10 µM; hit rate 3.2% among 360,000; in the data active = activity change below about -30%
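HEK293 T-REx cells expressing inducible, force-coupled D1 receptor; no-wash Ca dye, 30–90 min RT. Cmpd → 180 s read at 1 Hz → EC80 DA → 180 s read.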
D1 PAM = Potentiators of Human D1 Dopamine Receptor: qHTS; HEK293 TREx D1 cells, calcium flux, dopamine EC20 potentiation; D(1A) dopamine receptor (Homo sapiens), P21728; potentiation, % at 10 µM; hit rate 0.036% among 360,000; in the data active = potentiation above about 30%
DRD3 antagonist = qHTS of D3 Dopamine Receptor Antagonist: qHTS; D(3) dopamine receptor (Homo sapiens), P35462; D3R cells, DiscoveRx beta-arrestin luminescence, antagonist mode; hits give low values; max response, negative = inhibition, %; hit rate 2.5% among 360,000; AID 652054, 2013; in the data active = max response below about -50%; inconclusive = no clear call, values can overlap the other calls
Target sequence (P35462 whole entry, looked up): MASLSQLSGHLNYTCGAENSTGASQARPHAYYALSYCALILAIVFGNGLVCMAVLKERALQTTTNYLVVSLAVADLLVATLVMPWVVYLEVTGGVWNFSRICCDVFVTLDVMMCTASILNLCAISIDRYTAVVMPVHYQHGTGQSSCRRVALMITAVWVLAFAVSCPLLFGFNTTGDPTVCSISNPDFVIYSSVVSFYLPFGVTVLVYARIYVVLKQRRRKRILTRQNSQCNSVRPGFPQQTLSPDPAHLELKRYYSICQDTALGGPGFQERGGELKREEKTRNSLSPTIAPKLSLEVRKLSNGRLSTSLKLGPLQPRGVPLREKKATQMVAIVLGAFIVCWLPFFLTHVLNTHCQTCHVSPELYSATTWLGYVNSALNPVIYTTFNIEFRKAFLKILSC
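Cells expressing the human receptor were seeded at 1500 cells/well, incubated overnight at 37 degrees C in 5% CO2, then exposed to library compounds with dopamine controls for 90 minutes at 37 degrees C before luminescent detection.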
D3 ag = qHTS of D3 Dopamine Receptor Agonist: qHTS. D(3) dopamine receptor (Homo sapiens), P35462. D3R DiscoveRx beta-arrestin cells, luminescence, 90 min. max activation, %. hit rate 0.58% among 410,000. AID 652048, 2013; in the data active = max activation above about 30%
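Agonist-mode cell screen: cells plated at 1500/well and incubated overnight at 37 °C, then exposed to library compounds for 90 min at 37 °C. Detection reagent was added for 30–60 min at room temperature, and luminescence was read.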
Large screens that a line does not name were inactive; ! = repeats disagree.

CC(C)[C@H](NC(=O)c1ccccc1)C(=O)OCC(=O)N1CCc2ccccc2C1	none
CCCCCOC(=O)CSc1ncnc2sc3c(c12)CCC(C)C3 (configuration not stated)	none (no result: DRD3 antagonist)
CC(C)(C)n1nnnc1C(c1cccs1)N1CCN(C/C=C/c2ccccc2)CC1 (configuration not stated)	DRD3 antagonist -122 (no result: D1 agonist, D1 antag, D1 PAM)
Cc1cc(C)c2c(=O)[nH]c(SCc3ccccc3C)nc2n1	DRD3 antagonist -66
Cc1cccc(C)c1NC(=O)CN(CC(=O)O)CC(=O)O	none (no result: D1 agonist, D1 antag, D1 PAM, DRD3 antagonist)
COc1ccc(-c2noc(CC(=O)N(C)c3cccc(C)c3)n2)cc1	none (no result: DRD3 antagonist)
O=C(CCn1c(=O)sc2ccccc21)NCCC1=CCCCC1	DRD3 antagonist -108
CCCNC(=O)c1ccc(N2CCC3(CC2)CC(c2ccccc2)=NO3)c(NC(=O)c2ccccc2)c1	none
COc1ccc(NC(=O)CC2C(=O)N(c3ccccc3)C(=O)N2CCc2sccc2C)cc1 (configuration not stated)	none (no result: DRD3 antagonist)
CC1CCCC(C)N1c1nnc(NC(=O)c2cc(-c3ccc(Br)cc3)on2)s1 (configuration not stated)	none
Cc1cc(C)n(-c2nc3cc(Cl)c(Cl)cc3nc2Nc2ccc(F)cc2C)n1	none (no result: DRD3 antagonist)
CCOc1ccc(-c2cccc(NS(=O)(=O)c3ccccc3C(F)(F)F)c2)nn1	none (no result: DRD3 antagonist)
Cc1[nH]nc(SCC(=O)N2CCC(C)CC2)c1[N+](=O)[O-]	DRD3 antagonist -51
CCN(CC)CCOC(=O)C(c1ccccc1)C1CCCCC1 (configuration not stated)	DRD3 antagonist -89 (no result: D1 agonist, D1 antag, D1 PAM)
Cc1ccc(NC(=O)Nc2cccs2)cc1	DRD3 antagonist inconclusive
Cc1ccccc1CSc1cn(CC(=O)N2CCCC2)c2ccccc12	none (no result: DRD3 antagonist)
COc1cc(OC)c(NC(=O)c2ccc3c(c2)N(Cc2ccc(C)cc2)CCS3)cc1Cl	none (no result: DRD3 antagonist)
O=C(COC(=O)c1ccc(O)cc1O)NC(=O)Cc1ccccc1	none (no result: D1 agonist, D1 antag, D1 PAM)
O=S(=O)(c1ccc(Cl)cc1)N1CCC(N2CCCCCC2)CC1	DRD3 antagonist -66.8
c1coc(CNC2CCCCCCC2)c1	D1 antag -48
COC(=O)Nc1ccc(SCC(=O)c2cccc([N+](=O)[O-])c2)cc1	DRD3 antagonist -60
O=C1CCCC2=C1C(c1ccco1)Nc1ccc3ccccc3c12 (configuration not stated)	D1 antag -36
CN(C)S(=O)(=O)c1cccc(C(=O)Nc2ccc(Cl)cn2)c1	DRD3 antagonist -77
O=c1c(O)c(-c2cccs2)oc2ccc(Cl)cc12	D1 agonist 385
O=C(Nc1ccc(F)cc1)C(c1ccccc1OC(F)(F)F)N1CCN(c2cccc(C(F)(F)F)n2)CC1 (configuration not stated)	DRD3 antagonist -54.9 (no result: D1 agonist, D1 antag, D1 PAM)
CCc1ccc(Nc2nc(-c3cc4cccc(OC)c4oc3=O)c(CC)s2)cc1	D3 ag 50 (no result: DRD3 antagonist)
O=C(N/C(=C/c1ccc(Br)cc1)C(=O)N1CCCCC1)c1ccccc1F	DRD3 antagonist -57.1
NC1=NC(=O)C(CC(=O)NCc2ccccc2)S1 (configuration not stated)	DRD3 antagonist -65.0
COc1ccc(NC(=O)c2oc3ccccc3c2NC(=O)Cc2coc3cc(C)ccc23)cc1	none (no result: DRD3 antagonist)
O=C(Oc1c(CN2CCOCC2)cc(Cl)c2cccnc12)c1cccs1	DRD3 antagonist -63.1
COC(=O)c1c(C(=O)OC)c2ccccn2c1C(=O)c1ccc([N+](=O)[O-])cc1	none
Cc1nnc2c(N3CCN(CCO)CC3)nc3ccccc3n12	none
O=[N+]([O-])c1cccc(NC(=S)NCc2ccncc2)c1	D1 antag -40
CCCCNCCOCCOc1ccc(F)cc1	DRD3 antagonist -53.8
O=C1/C(=C\c2ccccc2)CN(C(=O)CCN2CCCCC2)C/C1=C/c1ccccc1	DRD3 antagonist -62 (no result: D1 agonist, D1 antag, D1 PAM)
Cc1cccc(CNC(=O)c2ccc(NC(=O)N3CC(C)Sc4ccccc43)cc2)c1 (configuration not stated)	none (no result: DRD3 antagonist)
Cc1ccc(-c2nn(-c3ccccc3)cc2CSC(=N)N)cc1	D1 agonist 51
N#Cc1ccc(-c2ccc(OCC(=O)NCCc3ccccc3)cc2)cc1	D1 agonist 36, D1 antag -48
COC(=O)c1ccc(N2CCCCC2)c(NS(=O)(=O)c2ccc(C)cc2)c1	none
O=C(COC(=O)c1ccc([N+](=O)[O-])cc1)NC1CCCC1	D1 antag -45.2
O=c1[nH][nH]c(C(F)(F)F)c1C=Nc1ccccc1	DRD3 antagonist -53.9
COc1cc(OC)cc(C(=O)NC2CC3CCC(C2)N3Cc2ccco2)c1 (configuration not stated)	D1 antag -35, DRD3 antagonist -91
COc1nc(C)ccc1-c1noc(-c2cccs2)n1	D1 antag -35
CCOC(=O)[C@@H]1[C@H]2COc3ccc(Br)cc3[C@H]2N2C(=O)N(c3ccc(OC)cc3)C(=O)[C@]12C	DRD3 antagonist -62.4 (no result: D1 agonist, D1 antag, D1 PAM)
CCN(CC)S(=O)(=O)c1ccc(C(=O)Nc2cccc(C)c2)cc1	DRD3 antagonist -82.6
COc1cccc(-c2oc3c(c2C(=O)OCCN2CCCCC2)C(O)CCC3)c1 (configuration not stated)	DRD3 antagonist -54.6 (no result: D1 agonist, D1 antag, D1 PAM)
CCN(CC)c1ccc(-c2nc(-c3ccccc3C)no2)cc1[N+](=O)[O-]	none (no result: DRD3 antagonist)
O=C(CSc1nc2c([nH]c3ccccc32)c(=O)n1-c1ccc(F)cc1)N1CCCCCC1	D3 ag 33 (no result: DRD3 antagonist)
CCC1Oc2ccc(C)cc2N(CC(=O)N2CCN(c3ccccc3OC)CC2)C1=O (configuration not stated)	none (no result: DRD3 antagonist)
Cc1ccc(SCCN2CCN(Cc3ccccc3)CC2)cc1	DRD3 antagonist inconclusive
O=C1c2ccccc2S(=O)(=O)c2cc(N3CCOCC3)ccc21	none (no result: D1 agonist, D1 antag, D1 PAM)
C(=C\c1ccccc1)/C=N/Nc1nc(N2CCCCC2)nc(N2CCCCC2)n1	none
Cc1ccc(OCC(=O)Nc2cc(C)on2)c([N+](=O)[O-])n1	none
CC(C)Cn1c(N)c(C(=O)COC(=O)C2CCCCC2)c(=O)n(C)c1=O	D1 antag -38
COc1ccccc1NC(=O)c1ccc2ccccc2c1	none (no result: DRD3 antagonist, D3 ag)
O=C(c1ccc(N2CCCC2=O)cc1)N1CCN(c2ccc(Cl)cc2)CC1	none
CC(=O)c1ccc(N2CCN(S(=O)(=O)c3ccc4c(c3)C(C)(C)C(=O)N4)CC2)cc1	none (no result: DRD3 antagonist)
